An excerpt weighted towards active compounds, which were near 7.7% of everything screened.
FBPA Giardia inh: inhibitors of Giardia lamblia fructose-1,6-bisphosphate aldolase; A8B2U2; purified Giardia FBPA; Potency, µM (highest dose often 59.6 µM), actives largely listed as inhibitors; hit rate 0.71% among 290,000; AID 2451; also: nearly all actives have a fitted effect of over 55% in size
Target sequence (A8B2U2 whole entry, looked up): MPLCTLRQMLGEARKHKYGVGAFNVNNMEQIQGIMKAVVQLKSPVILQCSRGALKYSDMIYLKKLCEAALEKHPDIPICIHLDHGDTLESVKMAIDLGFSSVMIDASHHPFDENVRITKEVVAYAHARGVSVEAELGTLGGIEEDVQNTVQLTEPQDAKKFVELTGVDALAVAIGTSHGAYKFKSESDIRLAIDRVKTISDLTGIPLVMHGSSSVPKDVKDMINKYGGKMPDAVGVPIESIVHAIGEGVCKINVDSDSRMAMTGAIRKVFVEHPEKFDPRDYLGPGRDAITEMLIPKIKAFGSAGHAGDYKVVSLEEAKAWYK
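40 nM FBPA preincubated 10 min at RT with compound (up to 57.5 uM final), then substrate plus GAPDH/TPI/NAD/arsenate coupling and diaphorase/resazurin added. Fluorescence read after 20 min at RT, 525/598 nm.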
TbPYK inhibitor: inhibitors of Trypanosoma brucei pyruvate kinase | TbPYK enzyme, Kinase-Glo Plus ATP luminescence, 45 min | Potency, µM (series often up to 76.8 µM), usual class: inhibitors | hit rate 0.12% among 410,000; also: nearly all actives have a fitted effect of over 50% in size
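Screened from lowest to highest concentration, compounds were pinned into TbPYK/substrate mixtures, and ADP (130 uM final) was added. Plates sat at room temperature for 45 min prior to Kinase-Glo Plus detection by luminescence.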
RE007 growth inh: less growth of the S. pombe RE007 Vpr strain; S. pombe RE007 Vpr strain, BacTiter-Glo ATP luminescence, 24 h; Potency, µM (series often up to 92.2 µM), most hits filed as inhibitors; hit rate 0.21% among 360,000; AID 651644; active = well fitted falling curve with a large enough effect; inconclusive = small, poorly fitted or top-dose-only effect; inactive = no such curve, though single readings can be large or run the other way; also: nearly all actives have a fitted effect of over 50% in size
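Fission yeast RE007 carrying one integrated HIV-1 vpr copy, seeded at OD 0.01 in PMG+AL medium with 23 nL pinned compound. Grown 24 h at 30 degrees; viability read by BacTiter-Glo luminescence after 5 min.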
FMDV inh: blocks foot and mouth disease virus | FMDV antiviral cell-based qHTS | Potency, µM (titrated, usually from 57.9 µM), actives largely listed as inhibitors | hit rate 1.2% among 410,000 | AID 1159524; calls by dose curve; tested in HEK293T cells; also: read-out not given here; nearly all actives have a fitted effect of over 45% in size
HCMV inh: inhibitors of human cytomegalovirus | HFF cells, HCMV-luciferase reporter, 72 h; stronger effect = lower value | activity change, negative = inhibition, % at 57.5 µM | hit rate 4.5% among 410,000 | AID 1259415; in the data active = activity change below about -60%; inconclusive = no clear call, values can overlap the other calls; inactive = above about -39%
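After 16 h attachment at 37C, HFF cells received test compound and HCMV-luciferase (1 PFU/cell); reporter luminescence read 72 h later, data normalized against buffer-only and known inhibitor Salinomycin.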
Sm TGR block: S. mansoni TGR enzyme inhibition; hit rate 3% among 360,000; purified TGR, DTNB reduction, TNB absorbance 405 nm; Potency, µM (series often up to 114 µM), usual class: inhibitors; Q962Y6; also: nearly all actives have a fitted effect of over 60% in size
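First, TGR (20 nM dispensed) and NADPH were mixed with compound. Second, a 15 min room-temperature incubation followed. Third, further NADPH and then DTNB were added to start the reaction. Finally, TNB absorbance was monitored kinetically.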
Numbers stand for hits; n = inactive; u = inconclusive; x = no result shown; + = active, no number; [ ] = dose if it differs, or a comment. Unless noted, calls follow the shape of the dose curve; as a rule, active = well fitted curve in the direction sought with a large enough effect; inconclusive = small, poorly fitted or top-dose-only effect, or another doubt; inactive = no such curve, though single readings can be large; an effect the other way counts as inactive or inconclusive.

SMILES | FBPA Giardia inh | TbPYK inhibitor | RE007 growth inh | FMDV inh | HCMV inh | Sm TGR block
CCCOc1ccc(C2C(C(=O)c3ccco3)=C(O)C(=O)N2CCN2CCOCC2)cc1OC (stereo not given) | n | x | x | x | x | 40µM
O=CC1=C(N2CCOCC2)/C(=C/c2ccc(Cl)cc2)CC1 | n | n | n | n | n | 22µM
CCN(CCCNC(=O)CN1N=C(c2ccc(OC)cc2)CCC1=O)c1cccc(C)c1 | x | n | x | n | n | n
CCOc1cc(CNC(=O)CSc2n[nH]c(-c3ccccc3)n2)cc(OCC)c1OCC | x | n | x | n | n | n
Cc1ncoc1C(=O)Nc1ccccc1-c1ccccc1 | n | n | n | n | n | 1µM
CCOc1ccc(Br)cc1CNCCSc1nnnn1-c1ccccc1 | x | n | x | n | n | n
COc1ccc(-[n+]2c(-c3ccccc3)cc(-c3ccc(C)cc3)cc2-c2ccccc2)cc1 | n | n | n | u | -94 | n
Cc1cccc(NC(=O)CSc2nc3ccc(N4C(=O)c5ccccc5C4=O)cc3s2)c1C | n | n | n | n | n | n
CC1(C)C(C=C(Cl)Cl)C1C(=O)Nc1ccc([N+](=O)[O-])cc1 (stereo not given) | n | n | u | u | -95.6 | n
CCN(CC)c1ccc2c(c1)CCCN2 | u | x | x | x | x | 5.01µM
CCOc1ccccc1NC(=O)COC(=O)/C=C/c1ccc(OC)c(OC)c1 | n | n | n | 17.8µM | u | n
Cc1oc2c(c1C(=O)N1CCC(C)CC1)C(=O)c1ccccc1C2=O | u | n | n | u | u | n
CC#CCc1cc2ccccc2c(=O)o1 | n | n | n | n | n | 4µM
NC(=S)N/N=C/c1ccc(C(F)(F)F)cc1 | u | n | n | n | -88 | n
CCCc1cc(=O)oc2cc(C)cc(OCC(=O)Nc3cccnc3)c12 | n | n | n | n | + | n
CC1=CC2(O)OCCN(CCO)C2=CC1=O (stereo not given) | u | n | n | n | u | 20µM
O=C(c1cccc(F)c1)N1CCC2(CCCN(c3ccc(-c4ccccc4)cc3)C2)CC1 | n | n | x | n | x | x
COc1ccc(C2C=C(c3ccccc3)Nc3nc(NC(=O)/C=C/c4ccccc4OC)nn32)cc1 (stereo not given) | x | n | x | n | n | n
C[C@]12CCCCC3=CC(=O)C=C[C@@]31OCC2 | x | x | x | x | n | x
CC(/C=N/NC(=O)c1cccs1)=C\c1ccco1 | u | n | n | n | n | 32µM
CCOC(=O)c1cc(-c2ccccc2)n(CCCC(=O)Nc2ccc(CC)cc2)c1C | x | n[15.4 µM] | x | u | u | n
Cc1ccccc1C(=O)N/N=C/c1ccc([N+](=O)[O-])s1 | n | n | n | x | -95.9 | n
F[B-](F)(F)c1cncnc1 | x | x | x | x | n | x
CCS(=O)(=O)c1ccc(O)c(Nc2cc(C)nc(SC)n2)c1 | x | n | x | n | n | n
O=c1oc(Cl)c(Cl)c2ccccc12 | n | n | n | u | u | 3.2µM
NS(=O)(=O)c1ccc(CCNC(=S)Nc2ccc(F)cc2)cc1 | n | n | n | n | -60.6 | x
COc1ccc(C2C(=O)N(C3CCCCCC3)CC(=O)N2CCc2ccc(OC)c(OC)c2)cc1 (stereo not given) | x | n | x | n | n | n
COc1ccc(Cl)cc1N(C)C(=O)Cn1cnc2sc(C)c(S(=O)(=O)N3CCN(c4ncccn4)CC3)c2c1=O | x | n | x | n | n | n
CCC1CN(C(=O)NCc2ccccc2)c2cc(C)ccc2O1 (stereo not given) | n | n | n | n | u | n
O=C(NCc1cccs1)O[C@H]1CC[C@@]23CCCN2C(=O)CCC[C@H]3[C@H]1Cc1ccccc1 | x | x | x | x | n | x
